Experimental data reported in the supplement of paper PMC6555819.

What was measured:
Test in all cases: PBM binding z-score (relative to random genomic background probes); higher = stronger binding; sequences stand for … in GC…GCGATTGACAGCGTAGAATGAAGG
[1] = tested on: FXR:RXRa (NR concentration 270 nM, RXRa partner concentration 90 nM)
In short: (§1)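 Antibodies against each partner of ligand-free nuclear receptor dimers (one per run) detected binding on custom Agilent 4×180K protein-binding microarrays after 1 h incubation. The double-stranded probes had 34-nt variable regions carrying direct-repeat seeds, single-nucleotide variants, half-site ablations and random human genomic background sequences. Binding z-scores, from regression-normalized fluorescence, use the random background probes as reference.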

[2] = tested on: LXRa:RXRa (NR concentration 270 nM, RXRa partner concentration 90 nM)
In short: as §1

[3] = tested on: LXRa homodimer (NR concentration 270 nM)
In short: as §1

[4] = tested on: LXRb:RXRa (NR concentration 270 nM, RXRa partner concentration 90 nM)
In short: as §1

[5] = tested on: LXRb homodimer (NR concentration 270 nM)
In short: as §1

[6] = tested on: PPARa:RXRa (NR concentration 270 nM, RXRa partner concentration 90 nM)
In short: as §1

[7] = tested on: PPARg:RXRa (NR concentration 180 nM, RXRa partner concentration 90 nM)
In short: as §1

[8] = tested on: PPARg:RXRa 270nM:90nM, anti-RXR (NR concentration 270 nM, RXRa partner concentration 90 nM)
In short: as §1

[9] = tested on: PPARg:RXRa 30nM:10nM, anti-RXR (NR concentration 30 nM, RXRa partner concentration 10 nM)
In short: as §1

[10] = tested on: PPARg:RXRa 90nM:30nM, anti-RXR (NR concentration 90 nM, RXRa partner concentration 30 nM)
In short: as §1

[11] = tested on: PPARg:RXRa DBDmut IVT, anti-RXR (DBD mutation: RXRa K156A/R161A, NR concentration 270 nM, RXRa partner concentration 90 nM)
In short: as §1

[12] = tested on: PPARg:RXRa IVT, anti-PPARg (NR concentration 270 nM, RXRa partner concentration 90 nM)
In short: as §1

[13] = tested on: PPARg DBDmut:RXRa IVT, anti-PPARg (DBD mutation: PPARg1 K132A/R137A, NR concentration 270 nM, RXRa partner concentration 90 nM)
In short: as §1

[14] = tested on: PPARg DBDmut IVT, anti-PPARg (DBD mutation: PPARg1 K132A/R137A, NR concentration 270 nM)
In short: as §1

[15] = tested on: PPARg homodimer (NR concentration 180 nM)
In short: as §1

[16] = tested on: PXR:RXRa (NR concentration 270 nM, RXRa partner concentration 90 nM)
In short: as §1

[17] = tested on: PXR homodimer (NR concentration 270 nM)
In short: as §1

[18] = tested on: RARa:RXR (NR concentration 270 nM, RXRa partner concentration 90 nM)
In short: as §1

[19] = tested on: RARa homodimer (NR concentration 270 nM)
In short: as §1

[20] = tested on: RARb:RXRa (NR concentration 270 nM, RXRa partner concentration 90 nM)
In short: as §1

| Sequence | PBM binding z-score [1] | PBM binding z-score [2] | PBM binding z-score [3] | PBM binding z-score [4] | PBM binding z-score [5] | PBM binding z-score [6] | PBM binding z-score [7] | PBM binding z-score [8] | PBM binding z-score [9] | PBM binding z-score [10] | PBM binding z-score [11] | PBM binding z-score [12] | PBM binding z-score [13] | PBM binding z-score [14] | PBM binding z-score [15] | PBM binding z-score [16] | PBM binding z-score [17] | PBM binding z-score [18] | PBM binding z-score [19] | PBM binding z-score [20] |
| --- | --- | --- | --- | --- | --- | --- | --- | --- | --- | --- | --- | --- | --- | --- | --- | --- | --- | --- | --- | --- |
| CAAACTAGGTCACCGGAAGTTCAAAGTCCGCATG | 5.16 | 5.88 | 4.93 | 4.26 | 1.06 | 5.9 | 9.18 | 7.54 | 5.95 | 7.54 | 8.47 | 9.21 | 5.32 | 4.81 | 7.04 | 6.19 | 6.26 | 5.86 | 1.72 | 4.85 |
| ATACCAAGGTGATCGTGAGGTCGGTGATACTAAC | 0.882 | 0.302 | 0.1 | 0.211 | -0.161 | 0.78 | 0.426 | -0.213 | -0.123 | -0.222 | 0.199 | 1.12 | -0.398 | 0.469 | 0.85 | 0.944 | 0.32 | 0.998 | 0.866 | 1.11 |
| CCTACTGGGCCGAAAAGGTCATTGATGCCGATAA | 3.42 | 4.38 | 2.91 | 3.93 | 0.134 | 4.47 | 1.7 | 3.34 | 0.611 | 2.39 | 0.922 | 2.21 | -1.07 | -1.05 | 1.68 | 4.56 | 1.74 | 4.84 | 0.458 | 3.77 |
| AGTCAAAGTTCATCTAAGTAACGTAAGATATGCT | 6.46 | 5.91 | 4.97 | 3.59 | 1.65 | 4.76 | 6.53 | 6.27 | 3.47 | 5.55 | 0.404 | 2.37 | 0.832 | 1.41 | 2.51 | 4.78 | 4.97 | 3.48 | 1.03 | 5.03 |
| GCTGATAGGTCAGGTTGGTCAGCTAACGGGTACG | 2.43 | 2.19 | -0.0156 | 1.67 | 0.114 | 2.71 | 0.952 | 1.4 | -0.0509 | 0.754 | 1.74 | 1.49 | -0.568 | -0.567 | 1.32 | 1.25 | -0.432 | 2.23 | -0.0849 | 3.8 |
| ATCTCTAGGTAAAGTTCAGAGAAAGATCGATAGA | 1.31 | 1.89 | 1.72 | 1.3 | 0.639 | 2.4 | 3.54 | 4.66 | 2.76 | 4.68 | 2.15 | 2.79 | 1.18 | 0.787 | 2.17 | 2.04 | 1.86 | 1.25 | 1.48 | 2.51 |
